The supplement of paper PMC6853941
Values without a mark were called inactive.

Test system: MCF10A
Test: perturbation Mahalanobis distance of morphological profile vs DMSO controls (Mahalanobis distance (SD units)); higher = stronger morphological change, active = 7 or more
Conditions: 72 h
Method: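 MCF10A cells were seeded onto drugs dispensed acoustically into 384-well plates, using one dose per drug chosen from its human peak plasma concentration, and incubated for 72 h at 37 °C. Cells were stained for DNA, tubulin and mitochondria and imaged; 78 CellProfiler features were extracted, plate-normalised and compared with DMSO wells.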

[1] = screen batch: Batch1_Mahalanobis_Distance
[2] = screen batch: Batch2_Mahalanobis_Distance

| Compound | perturbation Mahalanobis distance [1] | perturbation Mahalanobis distance [2] |
| --- | --- | --- |
| c1cnc2cc3c(cc2n1)C1CNCC3C1 [Varenicline] (0.24 µM) | 2.52 | 2.29 |
| CN1C(CCl)Nc2cc(Cl)c(S(N)(=O)=O)cc2S1(=O)=O (configuration not stated) [Methyclothiazide] (0.5 µM) | 2.69 | 2.45 |
| CN(C)CC[C@@H](c1ccc(Cl)cc1)c1ccccn1 [Dexchlorpheniramine] (0.15 µM) | 2.03 | 2.67 |
| CCCc1nc(C(C)(C)O)c(C(=O)OCc2oc(=O)oc2C)n1Cc1ccc(-c2ccccc2-c2nn[nH]n2)cc1 [Olmesartan Medoxomil] (8.1 µM) | 2.22 | 1.74 |
| O=C1Nc2ccc(Cl)cc2[C@@](C#CC2CC2)(C(F)(F)F)O1 [Efavirenz] (28.8 µM) | 3.91 | 4.25 |
| NCCCC(N)(C(=O)O)C(F)F (configuration not stated) [Eflornithine] (319.5 µM) | 2.24 | 2.74 |
| Nc1ccc(C(=O)O)c(O)c1 [4-Aminosalicylic Acid] (130.6 µM) | 12.9 (active) | 13.9 (active) |
| C[C@@](N)(Cc1ccc(O)c(O)c1)C(=O)O [Methyldopa] (118.4 µM) | 3.81 | 3.85 |
| CC[C@H]1OC(=O)[C@H](C)[C@@H](O[C@H]2C[C@@](C)(OC)[C@@H](O)[C@H](C)O2)[C@H](C)[C@@H](O[C@@H]2O[C@H](C)C[C@H](N(C)C)[C@H]2O)[C@](C)(O)C[C@@H](C)CN(C)[C@H](C)[C@@H](O)[C@]1(C)O [Azithromycin] (6.7 µM) | 3.29 | 4.74 |
| CC(C)(C#N)c1cc(Cn2cncn2)cc(C(C)(C)C#N)c1 [Anastrozole] (0.51 µM) | 3.5 | 3.49 |
| COc1ccccc1Oc1c(NS(=O)(=O)c2ccc(C(C)(C)C)cc2)nc(-c2ncccn2)nc1OCCO [Bosentan] (33.6 µM) | 3.04 | 5.42 |
| CC12CCC(=O)C=C1C=CC1C2CCC2(C)C1CCC21CCC(=O)O1 (configuration not stated) [Canrenone] (3 µM) | 3.06 | 3.02 |
| CN1CCC(=C2c3ccccc3CCc3cccnc32)CC1 [Azatadine] (0.43 µM) | 2.42 | 2.53 |
| CCN(CC)C(=S)SSC(=S)N(CC)CC [Disulfiram] (6.7 µM) | 2.16 | 3 |
| CCC(=O)NCC[C@@H]1CCc2ccc3c(c21)CCO3 [Ramelteon] (0.13 µM) | 2.83 | 2.59 |
| Cc1[nH]c(=O)c(C#N)cc1-c1ccncc1 [Milrinone] (5.9 µM) | 2.49 | 3.46 |
| O=C1CC2(CCCC2)CC(=O)N1CCCCN1CCN(c2ncccn2)CC1 [Buspirone] (0.05 µM) | 1.84 | 3.36 |
| NN1CCOC1=O [3-Amino-2-Oxazolidinone] (49 µM) | 2.59 | 2.76 |
| CCc1c2c(nc3ccc(O)cc13)-c1cc3c(c(=O)n1C2)COC(=O)[C@]3(O)CC [7-Ethyl-10-Hydroxy-Camptothecin] (16.78 µM) | 2.85 | 2.55 |
| CC(=O)/C(C#N)=C(\O)Nc1ccc(C(F)(F)F)cc1 [Teriflunomide (A77 1726)] (66.9 µM) | 4.02 | 2.47 |
| Cc1cc(C)cc(OCC2CNC(=O)O2)c1 (configuration not stated) [Metaxalone] (38.4 µM) | 3.33 | 4.58 |
| O=C1c2c(O)ccc(O)c2C(=O)c2c(NCCNCCO)ccc(NCCNCCO)c21 [Mitoxantrone] (3.4 µM) | 9.47 (active) | 16.4 (active) |
| Nc1nc(NC2CC2)c2ncn(C3C=C[C@H](CO)C3)c2n1 (some centres not stated) [Abacavir] (74.4 µM) | 3.81 | 2.47 |
| O=C1CCc2ccc(OCCCCN3CCN(c4cccc(Cl)c4Cl)CC3)cc2N1 [Aripiprazole] (3.3 µM) | 2.24 | 2.92 |
| CC(C)NCC(O)c1ccc(O)c(O)c1 (configuration not stated) [Isoproterenol] (11.8 µM) | 3.12 | 4.76 |
| CNCCCC12CCC(c3ccccc31)c1ccccc12 [Maprotiline] (10.8 µM) | 3.39 | 6.41 |
